This note sets out measurements from PubChem BioAssay (NCATS).

Inconclusive results are not listed. A number with no mark means an inactive call. Calls follow the shape of the dose curve; as a rule, active = well fitted inhibition curve with a large enough effect; inconclusive = small, poorly fitted or top-dose-only effect; inactive = no such curve, though single readings can be large or run the other way.
% is scaled to controls: 0 for no effect and ±100 for the full control effect.

The assay can be described thus: HTS Assay for Allosteric Antagonists of the Human D2 Dopamine Receptor: Hit Validation in HTRF (AID 624455).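 Also: stable D1 dopamine receptor cell line scored for blocking the D1 response.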 The following applies: Cells stably expressing D1 dopamine receptor, inhibition mode; series mostly up to 46.1 µM; activity, negative = inhibition: at the top concentration. The text has this:
Dopamine receptors (DARs) are involved in the etiology and/or therapy of a number of neuropsychiatric and endocrine disorders. For instance, all receptor-based antiparkinsonian drugs work via stimulating the D2 DAR subtype whereas all FDA-approved antipsychotic agents are antagonists of this receptor. […] There are three different types of allosteric modulators that we are seeking, two of which will stimulate or augment receptor signaling, allosteric agonists and potentiators, while the third, allosteric antagonists, will attenuate receptor signaling. The present primary screening assay measures compound antagonism after an EC80 addition of dopamine by tracking calcium flux in a […], inducible Hek293 Trex D2 cell line. This assay measures activity of the hits in the D1 HTRF assay.
NIH Chemical Genomics Center [NCGC]
NIH Molecular Libraries Probe Centers Network [MLPCN]
Assay Submitter (PI): David Sibley
Cells stably expressing the D1 dopamine receptor will be run in an HTRF assay and compounds will be examined for the ability to inhibit the D1 mediated response.
For `CC(C)[N+](C)(CCOC(=O)C1c2ccccc2Oc2ccccc21)C(C)C`, the “activity, negative = inhibition” value was -4.34%.
Regarding `CN1CCN(C2=Nc3ccccc3Oc3ccc(Cl)cc32)CC1`, the “activity, negative = inhibition” value was 8.34%.
Then `CCOC(=O)C1=C(C)NC(C)=C(C(=O)OC)C1c1cccc(Cl)c1Cl` (stereo not given), with 2.91%.
Then `NCCCNCCSP(=O)(O)O`, with -5.78%; and `COc1cc(Cc2cnc(N)nc2N)cc(OC)c1OC`, with -1.42%; and `CCCN(CCC)CCc1cccc2c1CC(=O)N2`, with -11.3%.
In the case of `CN(C(=O)CCCOc1ccc2[nH]c(=O)ccc2c1)C1CCCCC1` it was 1.83%; in that of `CCCN(CCC)C(=O)C(CCC(=O)O)NC(=O)c1ccccc1` (stereo not given), -4.03%; in that of `CO[C@@]1(NC(=O)CSCC#N)C(=O)N2C(C(=O)O)=C(CSc3nnnn3C)CS[C@@H]21`, 0.165%.
Take `CCCCNc1c(C(=O)OCC)c(C)nc2c1cnn2CC`: the “activity, negative = inhibition” value is -2.83%.
Turning to `Cc1ccc(/C(=C\CN2CCCC2)c2ccccn2)cc1`, the “activity, negative = inhibition” value is 10.2%.
In the case of `C[N+](C)(C)CCOC(=O)CCC(=O)OCC[N+](C)(C)C` it was -4.06%; in that of `O=C(O)CN(CCN(CC(=O)O)CC(=O)O)CCN(CC(=O)O)CC(=O)O`, -2.22%; in that of `CCCCCCCC/C=C\CCCCCCCC(=O)NCc1ccc(O)c(OC)c1`, -5.21%.
`COC(=O)C1=C(C)NC(C)=C(C(=O)OC(C)(C)CN(C)CCC(c2ccccc2)c2ccccc2)C1c1cccc([N+](=O)[O-])c1` (stereo not given): the “activity, negative = inhibition” value is -4.4%.
Then `COc1cc2c(cc1OC)-c1cc(=Nc3c(C)cc(C)cc3C)n(C)c(=O)n1CC2`, with -2.08%.
On to `Cc1scc2c1N(C(=O)CN1CCN(C)CC1)c1ccccc1NC2=O`, for which the “activity, negative = inhibition” value is -5.44%.
Regarding `Cc1ccc(=O)n(-c2ccccc2)c1`, the “activity, negative = inhibition” value was -4.03%.
Then `CN(C)C(=O)Oc1ccc[n+](C)c1`, with 0.708%; and `CC(C)NCC(O)c1cc(O)cc(O)c1` (stereo not given), with -1.33%; and `Cc1nc2c([nH]1)c(=O)n(C)c(=O)n2Cc1ccco1`, with 2.03%.
With `CN(C)CC[C@@H](c1ccc(Br)cc1)c1ccccn1`, the “activity, negative = inhibition” value was 3.41%.
With `CC(=O)[C@]1(O)Cc2c(O)c3c(c(O)c2[C@@H](O[C@H]2C[C@H](N)[C@H](O)[C@H](C)O2)C1)C(=O)c1ccccc1C3=O`, the “activity, negative = inhibition” value is 6.66%.
In the case of `CN1C(=O)CC[C@H]1c1cccnc1` it was -0.826%; in that of `CCOC(=O)C1=C(C)NC(C)=C(C(=O)OC)C1c1cccc([N+](=O)[O-])c1` (stereo not given), 8.16%; in that of `CCN(CC)CCCN(c1ccccc1)C1Cc2ccccc2C1`, 8.92%.
Then `Nc1ncn([C@@H]2O[C@H](CO)[C@@H](O)[C@H]2O)c(=O)n1`, with 0.507%; and `O=C1CC2(CCCC2)CC(=O)N1CCCCN1CCN(c2ncccn2)CC1`, with -0.0944%.
Take `NS(=O)(=O)c1cc2c(cc1Cl)NC(C1CC3C=CC1C3)NS2(=O)=O` (stereo not given): the “activity, negative = inhibition” value was 15%.
Then `COCCOC(=O)C1=C(C)NC(C)=C(C(=O)OC(C)C)C1c1cccc([N+](=O)[O-])c1` (stereo not given), with -2.96%; and `C[C@]12CCC(=O)C=C1CC[C@@H]1[C@@H]2C(=O)C[C@@]2(C)[C@H]1CC[C@]2(O)C(=O)CO`, with -4.73%; and `CN(C)C(=O)Oc1cccc([N+](C)(C)C)c1`, with 4.65%.
Then `O=C(O)CCCCCCCC(=O)O`, with -2.84%; and `CN(C)CCN(Cc1cccs1)c1ccccn1`, with 11.6%.
In the case of `C[N+](C)(C)CCOC(N)=O` it was -4.71%; in that of `COCCCC/C(=N\OCCN)c1ccc(C(F)(F)F)cc1`, -2.61%; in that of `O=c1[nH]c(=O)n([C@H]2C[C@H](O)[C@@H](CO)O2)cc1Br`, -0.684%.
`NC/C=C/C(=O)O`: the “activity, negative = inhibition” value is -4.45%.
In the case of `COc1ccc(CCN(C)CCCC(C#N)(c2cc(OC)c(OC)c(OC)c2)C(C)C)cc1OC` (stereo not given) it was 7.57%; in that of `COc1ccc([C@@H]2Sc3ccccc3N(CCN(C)C)C(=O)[C@@H]2OC(C)=O)cc1`, 1.38%.
